# In PubChem BioAssay (NCATS):
# Records with an inconclusive call do not appear. Entries that show only a call come without a potency. Calls of active or inactive are those of the source. Unless noted, calls come from the whole dose curve.
# Tests used:
# [1] = Primary qHTS for Huh7 cytotoxicity: counterscreen for inhibitors of MERS-S pseudotyped particle cell entry (AID 1479147); settings: outcome: dose series up to 57.1 µM unless noted
# [2] = Primary qHTS for inhibitors of MERS-S pseudo-typed particle cell entry (AID 1479149); settings: outcome: dose series up to 57.1 µM unless noted; note: nearly all actives have a fitted effect of over 60% in size
# [3] = Primary qHTS for Vero E6 cytotoxicity: counterscreen for inhibitors of SARS-S pseudo-typed particle cell entry (AID 1479150); settings: outcome: dose series up to 57.1 µM unless noted
# [4] = Cytotoxicity counterscreen for inhibitors of SARS-CoV-2 cell entry (AID 1645845); settings: outcome: dose series up to 57.1 µM unless noted; note: nearly all actives have a fitted effect of over 50% in size; note: potency is the fitted concentration of half-maximal effect
# How it was run: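 Expi293F/hACE2 cells seeded overnight; cpd pin-transferred in DMSO, 1 h preincubation, + media, 48 h 37 C 5% CO2; ATPLite 1step luminescence; normalized to cells and no cells.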
# [5] = molecular target: Glutathione peroxidase 1 (Homo sapiens) (UniProt P07203); assay: Primary qHTS Assay for Inhibitors of Recombinant Selenoprotein Glutathione Peroxidase 1 (GPX1) (AID 1845191; active = well fitted curve in the direction sought with a large enough effect; an effect the other way counts as inactive or inconclusive; note: nearly all actives have a fitted effect of over 65% in size)
# How it was run: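 Recombinant GPX1 (10 nM final) was preincubated with compound for 30 min at room temperature, then reacted with 1 mM GSH, 0.5 mM CHP, 0.5 mM NADPH and 100 nM glutathione reductase; NADPH fluorescence (340/450 nm) was read at 0 and 15 min.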
# [6] = molecular target: Phospholipid hydroperoxide glutathione peroxidase GPX4 (Homo sapiens) (UniProt P36969); assay: Primary qHTS Assay for Inhibitors of Recombinant Selenoprotein Glutathione Peroxidase 4 (GPX4) (AID 1845192; active = well fitted curve in the direction sought with a large enough effect; an effect the other way counts as inactive or inconclusive; note: nearly all actives have a fitted effect of over 65% in size)
# How it was run: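 GR-coupled readout: 100 nM GR, 1 mM GSH, 0.5 mM NADPH; NADPH fluorescence (ex 340/em 450 nm) read at t=0 and after 15 min RT. GPX4 200 nM, preincubated 30 min with compound; substrate 0.5 mM CHP.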
# [7] = qHTS Assay for Identifying Gametocytocidal Compounds (AID 743244; active = well fitted curve in the direction sought with a large enough effect; an effect the other way counts as inactive or inconclusive; note: potency is the fitted concentration of half-maximal effect); settings: P. falciparum 3D7 stage III-V gametocytes, alamarBlue, 72 h
# How it was run: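 Stage III-V P. falciparum 3D7 gametocytes, 20,000 per well, were exposed to compounds for 72 h at 37C, 5% CO2. AlamarBlue was then added for 24 h and viability was read as fluorescence at Ex 525/Em 598 nm.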
# [8] = Primary qHTS to identify inhibitors of SARS-CoV-2 cell entry (AID 1645846); settings: SARS-CoV-2 pseudovirus cell entry assay, luminescence; activity change, negative = inhibition: at 57.1 µM (top of the series) unless noted; note: nearly all actives have a fitted effect of over 45% in size; note: potency is the fitted concentration of half-maximal effect
# How it was run: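 Entry measured by luciferase signal 48 h after adding SARS-CoV-2-S pseudotyped MLV particles to HEK293-ACE2 cells preincubated 1 h with compounds. Normalisation: bald particles and spike particles.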
# [9] = Confirmatory qHTS to identify inhibitors of SARS-CoV-2 cell entry (AID 1645844); note: potency is the fitted concentration of half-maximal effect; nearly all actives have a fitted effect of over 45% in size
# How it was run: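 HEK293-ACE2 cells (Expi293F stably expressing human ACE2) were pretreated with compounds for 1 hr at 37C, then infected with MLV-based particles carrying Wuhan-Hu-1 spike (C-terminal 19-aa truncation). Luciferase luminescence read after 48 hr; normalized to spike PP (100%) and bald PP (0%).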
# [10] = VSVG counterscreen qHTS to identify inhibitors of SARS-CoV-2 cell entry (AID 1645847); note: potency is the fitted concentration of half-maximal effect; nearly all actives have a fitted effect of over 65% in size
# How it was run: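 Luminescence read after 48 h infection at 37 C with VSV-G-pseudotyped MLV particles, following 1 h compound exposure of Expi293F cells stably expressing human ACE2; scaled between bald particle and VSV-G particle wells.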
# Sequence of Glutathione peroxidase 1 (Homo sapiens) (P07203 whole entry, looked up): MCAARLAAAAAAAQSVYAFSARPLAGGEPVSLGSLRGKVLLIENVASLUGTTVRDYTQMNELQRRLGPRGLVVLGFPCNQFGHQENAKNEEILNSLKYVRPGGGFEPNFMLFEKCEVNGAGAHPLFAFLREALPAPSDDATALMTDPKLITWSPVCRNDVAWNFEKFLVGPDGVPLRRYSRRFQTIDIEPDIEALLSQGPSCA
# Sequence of Phospholipid hydroperoxide glutathione peroxidase GPX4 (Homo sapiens) (P36969 whole entry, looked up): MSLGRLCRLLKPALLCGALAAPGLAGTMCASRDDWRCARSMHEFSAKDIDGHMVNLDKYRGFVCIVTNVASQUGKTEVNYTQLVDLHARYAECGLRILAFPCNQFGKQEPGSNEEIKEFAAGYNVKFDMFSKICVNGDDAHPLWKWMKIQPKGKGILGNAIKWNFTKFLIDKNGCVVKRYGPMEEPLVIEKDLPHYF
smiles,measurement,setting,value
C=C[C@H]1CN2CC[C@H]1C[C@@H]2[C@@H](OC(=O)OCC)c1ccnc2ccc(OC)cc12,Potency,[1],inactive
same,Potency,[2],inactive
same,Potency,[3],inactive
same,Potency,[4],inactive
same,Potency,[5],inactive
same,Potency,[6],inactive
CCN1C[C@@]2(COC)C3[C@@H](OC)C4[C@@H]1[C@@]3(C1C[C@]3(O)[C@H](OC(=O)c5ccccc5)C1[C@]4(OC(C)=O)[C@@H](O)[C@@H]3OC)[C@@H](OC)C[C@H]2O (some centres undefined),Potency,[1],inactive
same,Potency,[2],inactive
same,Potency,[3],inactive
same,Potency,[4],inactive
same,Potency,[5],inactive
same,Potency,[6],inactive
CCCC(CCC)C(=O)OC1C[C@H]2CC[C@@H](C1)[N+]2(C)C (some centres undefined),Potency,[7],10 µM (active)
same,Potency,[1],inactive
same,Potency,[2],inactive
same,Potency,[3],inactive
same,Potency,[4],inactive
Cc1ccc(C2(O)CCN(CCCC(=O)c3ccc(F)cc3)CC2)cc1,Potency,[1],inactive
same,Potency,[3],inactive
same,Potency,[4],inactive
CC(=O)O[C@]1(C(C)=O)CC[C@H]2[C@@H]3C=C(C)C4=CC(=O)CC[C@@H]4[C@H]3CC[C@@]21C,Potency,[1],inactive
same,Potency,[3],inactive
same,Potency,[4],inactive
same,"activity change, negative = inhibition",[8],-20%
COc1cc2c(cc1OC)[C@H]1C[C@@H](OC(=O)[C@@H](N)C(C)C)[C@H](CC(C)C)CN1CC2,Potency,[1],inactive
same,Potency,[3],inactive
same,Potency,[4],inactive
COc1cc2[nH]c(C)c(CCN3CCN(c4ccccc4)CC3)c2cc1OC,Potency,[1],inactive
same,Potency,[3],inactive
same,Potency,[4],inactive
same,"activity change, negative = inhibition",[8],-39.8%
CCCCCCCCCC(=O)OCCN1CCN(CC/C=C2\c3ccccc3Sc3ccc(C(F)(F)F)cc32)CC1,Potency,[1],inactive
same,Potency,[3],inactive
same,Potency,[4],inactive
O=C1CSC2(CCN(CCCN3c4ccccc4Sc4ccc(Cl)cc43)CC2)N1,Potency,[1],inactive
same,Potency,[3],inactive
same,Potency,[8],25.1 µM (active)
O=C1[C@@H]2[C@H]3CC[C@H](C3)[C@@H]2C(=O)N1C[C@@H]1CCCC[C@H]1CN1CCN(c2nsc3ccccc23)CC1,Potency,[1],inactive
same,Potency,[3],inactive
same,Potency,[9],12.1 µM (active)
same,Potency,[4],inactive
same,Potency,[8],31.6 µM (active)
same,Potency,[10],3.04 µM (active)
C=CC[C@@H]1/C=C(\C)C[C@H](C)C[C@H](OC)[C@H]2O[C@@](O)(C(=O)C(=O)N3CCCC[C@H]3C(=O)O[C@H](/C(C)=C/[C@@H]3CC[C@@H](O)[C@H](OC)C3)[C@H](C)[C@@H](O)CC1=O)[C@H](C)C[C@@H]2OC,Potency,[1],inactive
same,Potency,[3],inactive
same,Potency,[4],inactive
same,Potency,[8],inactive
CCCCCCCC(=O)CC[C@@H]1[C@@H](C/C=C\CCCC(=O)OC(C)C)[C@@H](O)C[C@H]1O,Potency,[1],inactive
same,Potency,[3],inactive
same,Potency,[8],25.1 µM (active)
COC(=O)N[C@H](C(=O)N1CCC[C@H]1c1ncc(-c2ccc(-c3ccc(-c4cnc([C@@H]5CCCN5C(=O)[C@@H](NC(=O)OC)C(C)C)[nH]4)cc3)cc2)[nH]1)C(C)C,Potency,[1],inactive
same,Potency,[3],inactive
same,Potency,[4],39.8 µM (active)
same,Potency,[10],1.71 µM (active)
CC(CC(c1ccccc1)c1ccccc1)NC(C)(C)C (centres undefined),Potency,[1],inactive
same,Potency,[3],inactive
same,Potency,[4],inactive
CCCCCCCCCC(=O)OCCN1CCN(CCCN2c3ccccc3Sc3ccc(C(F)(F)F)cc32)CC1,Potency,[1],inactive
same,Potency,[3],inactive
same,Potency,[4],inactive
CCN1CCN(Cc2ccc(Nc3ncc(F)c(-c4cc(F)c5nc(C)n(C(C)C)c5c4)n3)nc2)CC1,Potency,[1],inactive
same,Potency,[3],inactive
same,Potency,[9],5.41 µM (active)
same,Potency,[4],inactive
same,Potency,[8],10 µM (active)
same,Potency,[10],6.81 µM (active)
C=Cc1c(C)c2cc3nc(cc4[nH]c(cc5nc(cc1[nH]2)C(C)=C5CCC(=O)O)c(CCC(=O)OC)c4C)[C@@]1(C)C3=CC=C(C(=O)OC)[C@@H]1C(=O)OC,Potency,[1],inactive
same,Potency,[3],inactive
same,Potency,[4],inactive
Cc1cncc(CN2CCC(=C3c4ccc(Cl)cc4CCc4cccnc43)CC2)c1,Potency,[1],inactive
same,Potency,[3],inactive
same,Potency,[9],0.607 µM (active)
same,Potency,[4],inactive
same,Potency,[8],12.6 µM (active)
same,Potency,[10],27.1 µM (active)
CCCCCCC(COC(=O)c1cccnc1)(COC(=O)c1cccnc1)COC(=O)c1cccnc1,Potency,[1],inactive
same,Potency,[3],inactive
same,Potency,[4],inactive
same,"activity change, negative = inhibition",[8],-17.5%
CCCCCCCC(=O)N[C@H](CN1CCCC1)[C@H](O)c1ccc2c(c1)OCCO2,Potency,[1],inactive
same,Potency,[3],inactive
same,Potency,[4],inactive
CC(CN1c2ccccc2Sc2cccnc21)N(C)C (centres undefined),Potency,[1],inactive
same,Potency,[3],inactive
same,Potency,[9],24.1 µM (active)
same,Potency,[4],inactive
same,Potency,[10],24.1 µM (active)
CC(Cc1ccc(O)c(O)c1)C(C)Cc1ccc(O)c(O)c1 (centres undefined),Potency,[1],inactive
same,Potency,[3],inactive
same,Potency,[4],inactive
same,Potency,[10],27.1 µM (active)
OC(CCN1CCCCC1)(c1ccccc1)C1CCCC1 (centres undefined),Potency,[1],inactive
same,Potency,[3],inactive
same,Potency,[4],inactive
CC(C)[C@H]1C(=O)N[C@@H](CCCN=C(N)N)C(=O)NCC(=O)N[C@@H](CC(=O)O)C(=O)N[C@H](Cc2ccccc2)C(=O)N1C,Potency,[1],inactive
same,Potency,[3],inactive
same,Potency,[4],inactive
CC(C)C[C@H]1C(=O)N2CCC[C@H]2[C@]2(O)O[C@](NC(=O)[C@@H]3C=C4c5cccc6[nH]c(Br)c(c56)CC4N(C)C3)(C(C)C)C(=O)N12 (some centres undefined),Potency,[1],inactive
same,Potency,[3],inactive
same,Potency,[4],inactive
same,Potency,[8],22.4 µM (active)
O=C(O)c1ccc2nc(-c3cc(Cl)cc(Cl)c3)oc2c1,Potency,[1],inactive
same,Potency,[3],inactive
same,Potency,[4],inactive
same,Potency,[8],inactive
Cc1cnc(C(=O)N[C@H]2CCCCC/C=C\[C@H]3C[C@@]3(C(=O)NS(=O)(=O)C3CC3)NC(=O)[C@@H]3C[C@@H](Oc4nc5ccccc5c5ccccc45)CN3C2=O)cn1,Potency,[1],inactive
same,Potency,[3],inactive
same,Potency,[4],inactive
CCCCCCCCCC(=O)NO,Potency,[1],inactive
same,Potency,[3],inactive
same,Potency,[4],inactive
O=C(CCCN1CCC(C(=O)c2ccc(F)cc2)CC1)c1ccc(F)cc1,Potency,[1],inactive
same,Potency,[3],inactive
same,Potency,[4],inactive
CCN1CCC(=C2c3ccccc3CCc3ccccc32)C1C (centres undefined),Potency,[1],inactive
same,Potency,[3],inactive
same,Potency,[4],inactive
CCCCC(=O)O[C@H]1CC[C@H]2[C@@H]3CCc4cc(O)ccc4[C@H]3CC[C@]12C,Potency,[1],inactive
same,Potency,[3],inactive
same,"activity change, negative = inhibition",[8],-64.3%
CCC1OC(=O)[C@H](C)C(=O)[C@H](C)[C@@H](OC2O[C@H](C)C[C@H](N(C)C)[C@H]2O)[C@](C)(OC)C[C@@H](C)C(=O)[C@@H](C)[C@@H]2N(CCCCn3cnc(-c4cccnc4)c3)C(=O)O[C@]12C (some centres undefined),Potency,[1],inactive
same,Potency,[3],inactive
same,Potency,[4],inactive
CCOC(=O)Oc1c(OC)cc(C(=O)O[C@@H]2C[C@@H]3CN4CCc5c([nH]c6cc(OC)ccc56)[C@H]4C[C@@H]3[C@H](C(=O)OC)[C@H]2OC)cc1OC,Potency,[1],inactive
same,Potency,[3],inactive
same,Potency,[4],inactive
same,Potency,[8],22.4 µM (active)
CC(=O)c1ccc2c(c1)N(CCCN1CCN(CCO)CC1)c1ccccc1S2,Potency,[1],inactive
same,Potency,[3],inactive
same,Potency,[4],inactive
same,"activity change, negative = inhibition",[8],-25.7%
COC(=O)C1=C(C#N)NC(C)=C(C(=O)OC(C)C)C1c1cccc([N+](=O)[O-])c1 (centres undefined),Potency,[1],inactive
same,Potency,[3],inactive
same,Potency,[4],inactive
CC(C)(C)NCC(O)COc1ccccc1C1CCCC1 (centres undefined),Potency,[1],inactive
same,Potency,[3],inactive
same,Potency,[4],inactive
same,Potency,[8],10 µM (active)
same,Potency,[10],12.1 µM (active)
